Reference: PubChem BioAssay (EPA / NIEHS)
Several values for one entry are separate records, joined by “and”; a condition that tells them apart may be missing. Identical values can stand only once. Results filed as inconclusive are left out. A structure can be active in one record and inactive in another. Activity calls are given as the source filed them. How the source made its calls, unless noted: active means hit-call score of the fitted dose curve at least 0.9, where 1 is the maximum; inactive means score below 0.9.

What was measured:
[1] = biological target: Retinoic acid receptor RXR-alpha (Homo sapiens) (UniProt P19793); test: ATG_RXRa_TRANS: Attagene TRANS-FACTORIAL HepG2 Assay for human Retinoid X Receptor alpha (RXRa) (AID 2283012; active means hit-call score of the fitted dose curve at least 0.9, where 1 is the maximum)
In short: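 TRANS format reporting activity of exogenous RXRa-Gal4 chimera in transiently transfected HepG2, 24 h exposure. Reporter transcripts quantified by RT-PCR with capillary electrophoresis, with gain of signal scored relative to DMSO.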

[2] = biological target: human Thyroid Receptor alpha (THRa1), THRA (gene 7067) (UniProt P10827); test: ATG_THRa1_TRANS: Attagene TRANS-FACTORIAL HepG2 Assay for human Thyroid Receptor alpha (THRa1) (AID 2283014; active means hit-call score of the fitted dose curve at least 0.9, where 1 is the maximum)
In short: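 HepG2 cells transiently transfected with chimeric NR-Gal4 and GAL4-UAS reporter units, dosed 24 h. Reporter mRNA quantified by RT-PCR, fluorescent labeling, HpaI digestion and capillary electrophoresis; gain-of-signal fit versus DMSO.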

[3] = read-out: Monocyte Chemoattractant Protein-1 (MCP1), CCL2 (gene 6347); test: BSK_3C_MCP1: BioMAP Diversity Plus: 3C Assay for Monocyte Chemoattractant Protein-1 (MCP1) Biomarker Activity (AID 2283017); settings: primary human endothelial cells (HUVEC); actives raise or lower the signal
In short: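 Human umbilical vein endothelial cells (3C system) exposed to chemicals for 24 h; MCP-1 quantified by ELISA against the DMSO baseline with bidirectional fitting, and parallel SRB staining used to assess cytotoxicity.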

[4] = read-out: Monocyte Chemoattractant Protein-1 (MCP1), CCL2 (gene 6347); test: BSK_4H_MCP1: BioMAP Diversity Plus: 4H Assay for Monocyte Chemoattractant Protein-1 (MCP1) Biomarker Activity (AID 2283018); settings: primary human endothelial cells (HUVEC); actives raise or lower the signal
In short: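 ELISA of MCP-1 (CCL2) 24 h after chemical dosing of HUVEC in the BioMAP 4H system. Gain or loss versus DMSO fitted; parallel SRB staining (560 nm) tracked overt cytotoxicity.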

[5] = read-out: Human Leukocyte Antigen - DR isotype (HLADR), HLA-DRA (gene 3122); test: BSK_3C_HLADR: BioMAP Diversity Plus: 3C Assay for Human Leukocyte Antigen - DR isotype (HLADR) Biomarker Activity (AID 2283019); settings: primary human endothelial cells (HUVEC); actives raise or lower the signal
In short: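 HUVEC monoculture, HLA-DR measured by ELISA 24 h after chemical dosing. Fitted bidirectionally against DMSO baseline; parallel SRB staining assessed cytotoxicity, with 3C proliferation read by SRB at 48 h.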

[6] = read-out: Interleukin-8 (IL8), CXCL8 (gene 3576); test: BSK_3C_IL8: BioMAP Diversity Plus: 3C Assay for Interleukin-8 (IL8) Biomarker Activity (AID 2283020); settings: primary human endothelial cells (HUVEC); actives raise or lower the signal
In short: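 IL-8 was measured by ELISA in HUVEC cultures 24 h after chemical dosing, with gain or loss of signal fitted relative to DMSO. Parallel SRB total-protein staining tracked overt cytotoxicity.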

[7] = read-out: Monokine induced gamma interferon (MIG), CXCL9 (gene 4283); test: BSK_3C_MIG: BioMAP Diversity Plus: 3C Assay for Monokine induced gamma interferon (MIG) Biomarker Activity (AID 2283021); settings: primary human endothelial cells (HUVEC); actives raise or lower the signal
In short: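 ELISA measurement of MIG in human umbilical vein endothelial cells 24 h after treatment. Cytotoxicity tracked by SRB staining in parallel cultures; gain or loss of signal fitted relative to DMSO.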

[8] = biological target: human Vitamin D Receptor (VDR), VDR (gene 7421) (UniProt P11473); test: ATG_VDR_TRANS: Attagene TRANS-FACTORIAL HepG2 Assay for human Vitamin D Receptor (VDR) (AID 2283022; active means hit-call score of the fitted dose curve at least 0.9, where 1 is the maximum)
In short: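 HepG2 cells were transiently transfected with GAL4-UAS reporter units and a chimeric VDR-Gal4 construct, then dosed for 24 hours. Reporter mRNA was quantified by RT-PCR, fluorescent labeling, HpaI digestion and capillary electrophoresis; gain of signal analysed vs DMSO.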

[9] = BSK_3C_SRB: Viability Assessment in the BioMAP Diversity Plus: 3C Assay (AID 2283023); settings: primary human endothelial cells (HUVEC);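 further: fitted both ways against DMSO so a hit may be signal rise or drop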
In short: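 Human umbilical vein endothelial cells in the 3C system, treated 24 h. Total protein measured by 0.1% sulforhodamine B staining after 10% TCA fixation, read at 560 nm; bidirectional fit versus DMSO.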

[10] = read-out: Matrix Metallopeptidase 1 (MMP1), MMP1 (gene 4312); test: BSK_BE3C_MMP1: BioMAP Diversity Plus: BE3C Assay for Matrix Metallopeptidase 1 (MMP1) Biomarker Activity (AID 2283024); settings: primary human bronchial epithelial cells; actives raise or lower the signal
In short: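 ELISA measurement of MMP-1 after 24 h compound exposure of primary human bronchial epithelial cells. Changes in either direction fitted relative to DMSO; parallel SRB staining checked overt cytotoxicity.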

[11] = read-out: Pselectin, SELP (gene 6403); test: BSK_4H_Pselectin: BioMAP Diversity Plus: 4H Assay for Pselectin Biomarker Activity (AID 2283026); settings: primary human endothelial cells (HUVEC); actives raise or lower the signal
In short: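 ELISA of surface P-selectin on HUVEC, 24 h after dosing, with parallel SRB staining (0.1% after 10% TCA fixation, 560 nm) for overt cytotoxicity. Activity fitted in both directions relative to DMSO.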

[12] = BSK_4H_SRB: Viability Assessment in the BioMAP Diversity Plus: 4H Assay (AID 2283027); settings: primary human endothelial cells (HUVEC);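 further: cells exposed to compound for 24 h before staining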
In short: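 HUVEC, 24 h post-dose; 10% TCA fix, 0.1% SRB stain, A560 nm. Total protein = overt cytotoxicity, parallel to biomarker read. Bidirectional fit vs DMSO baseline.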

[13] = BSK_BE3C_SRB: Viability Assessment in the BioMAP Diversity Plus: BE3C Assay (AID 2283028); settings: primary human bronchial epithelial cells
In short: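 Human bronchial epithelial primary cells in confluent culture, 24 h after chemical dosing; total protein by 0.1% SRB staining after 10% TCA fixation, read at 560 nm. Bidirectional fitting versus DMSO baseline.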

[14] = read-out: Thrombomodulin, THBD (gene 7056); test: BSK_3C_Thrombomodulin: BioMAP Diversity Plus: 3C Assay for Thrombomodulin Biomarker Activity (AID 2283029); settings: primary human endothelial cells (HUVEC); actives raise or lower the signal
In short: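 ELISA measurement of thrombomodulin on HUVEC surface 24 h after chemical dosing; activity fitted in both directions relative to DMSO vehicle.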

[15] = read-out: Urokinase-type plasminogen activator receptor (uPAR), PLAUR (gene 5329); test: BSK_4H_uPAR: BioMAP Diversity Plus: 4H Assay for Urokinase-type plasminogen activator receptor (uPAR) Biomarker Activity (AID 2283030); settings: primary human endothelial cells (HUVEC); actives raise or lower the signal
In short: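 Human umbilical vein endothelial cells in the 4H system, 24 h after chemical dosing. Cell-surface uPAR measured by ELISA, fitted in both directions versus DMSO; cytotoxicity checked by SRB total protein in parallel cultures.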

[16] = read-out: Vascular endothelial growth factor receptor 2 (Homo sapiens) (UniProt P35968); test: BSK_4H_VEGFRII: BioMAP Diversity Plus: 4H Assay for Vascular endothelial growth factor receptor 2 (VEGFR2) Biomarker Activity (AID 2283031); settings: primary human endothelial cells (HUVEC); actives raise or lower the signal
In short: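 Primary human umbilical vein endothelial cells (4H system), 24 h exposure; cell-surface VEGFR2 measured by ELISA. Bidirectional fitting versus DMSO; cytotoxicity checked in parallel by SRB total-protein staining.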

[17] = biological target: human Retinoid X Receptor beta (RXRb), RXRB (gene 6257) (UniProt P28702); test: ATG_RXRb_TRANS: Attagene TRANS-FACTORIAL HepG2 Assay for human Retinoid X Receptor beta (RXRb) (AID 2283013; active means hit-call score of the fitted dose curve at least 0.9, where 1 is the maximum)
In short: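 Readout is reporter transcript induction after 24 h dosing. It is measured by RT-PCR of total RNA followed by fluorescent capillary electrophoresis. HepG2 liver cells carry transfected multiple reporter units driven by an exogenous RXRb-Gal4 fusion; activity is relative to DMSO.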

[18] = read-out: E-selectin (Homo sapiens) (UniProt P16581); test: BSK_3C_Eselectin: BioMAP Diversity Plus: 3C Assay for Eselectin Biomarker Activity (AID 2283015); settings: primary human endothelial cells (HUVEC); actives raise or lower the signal
In short: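 Primary human umbilical vein endothelial cells (3C system), read 24 h after compound addition; E-selectin measured by ELISA. Bidirectional curve fitting against DMSO baseline; cytotoxicity by parallel SRB total-protein staining.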

[19] = BSK_3C_Vis: BioMAP Diversity Plus: 3C Assay for Morphology Visualization (AID 2283025); settings: primary human endothelial cells (HUVEC);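 further: fitted both ways so gain or loss versus DMSO counts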;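 on AC50: light microscopy image of cell morphology used as background control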
In short: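 Light-microscopy visualization of HUVEC cultures at 24 h post-treatment, with DMSO as baseline for bidirectional fitting.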

[20] = read-out: Interleukin-1 alpha (IL1a), IL1A (gene 3552); test: BSK_BE3C_IL1a: BioMAP Diversity Plus: BE3C Assay for Interleukin-1 alpha (IL1a) Biomarker Activity (AID 2283016); settings: primary human bronchial epithelial cells; actives raise or lower the signal
In short: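 IL-1a measured by ELISA after 24 h treatment of human primary bronchial epithelial cells, with gain or loss of signal fitted versus DMSO. Parallel cultures stained with SRB gauge overt cytotoxicity.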

Measured: AC50

Sequence of human Vitamin D Receptor (VDR), VDR (gene 7421) (P11473 whole entry, looked up, the tested form may be a part): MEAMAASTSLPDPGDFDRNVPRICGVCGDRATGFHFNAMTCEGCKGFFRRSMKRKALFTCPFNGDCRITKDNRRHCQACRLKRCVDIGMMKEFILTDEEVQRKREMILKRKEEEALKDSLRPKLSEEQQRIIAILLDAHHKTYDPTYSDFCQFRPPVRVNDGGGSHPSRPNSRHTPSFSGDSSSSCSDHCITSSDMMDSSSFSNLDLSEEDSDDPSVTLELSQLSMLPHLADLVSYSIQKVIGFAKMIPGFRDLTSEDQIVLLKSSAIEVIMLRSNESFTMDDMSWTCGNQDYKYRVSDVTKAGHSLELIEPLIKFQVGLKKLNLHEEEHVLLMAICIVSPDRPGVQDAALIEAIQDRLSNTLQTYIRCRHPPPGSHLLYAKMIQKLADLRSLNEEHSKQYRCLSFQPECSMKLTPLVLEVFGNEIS
Sequence of Retinoic acid receptor RXR-alpha (Homo sapiens) (P19793 whole entry, looked up, the tested form may be a part): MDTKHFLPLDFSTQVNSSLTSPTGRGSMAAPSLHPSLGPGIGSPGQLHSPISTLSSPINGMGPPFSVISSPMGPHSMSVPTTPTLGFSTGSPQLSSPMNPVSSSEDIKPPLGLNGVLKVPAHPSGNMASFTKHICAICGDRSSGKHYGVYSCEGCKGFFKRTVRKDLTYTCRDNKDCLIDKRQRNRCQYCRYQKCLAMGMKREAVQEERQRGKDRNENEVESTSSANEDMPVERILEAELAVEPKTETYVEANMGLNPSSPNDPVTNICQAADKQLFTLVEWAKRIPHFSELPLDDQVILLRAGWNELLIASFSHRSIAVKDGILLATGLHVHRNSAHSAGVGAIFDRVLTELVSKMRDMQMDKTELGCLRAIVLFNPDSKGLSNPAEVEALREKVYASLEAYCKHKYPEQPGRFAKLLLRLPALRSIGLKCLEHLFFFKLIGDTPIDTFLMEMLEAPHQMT
Sequence of human Thyroid Receptor alpha (THRa1), THRA (gene 7067) (P10827 whole entry, looked up, the tested form may be a part): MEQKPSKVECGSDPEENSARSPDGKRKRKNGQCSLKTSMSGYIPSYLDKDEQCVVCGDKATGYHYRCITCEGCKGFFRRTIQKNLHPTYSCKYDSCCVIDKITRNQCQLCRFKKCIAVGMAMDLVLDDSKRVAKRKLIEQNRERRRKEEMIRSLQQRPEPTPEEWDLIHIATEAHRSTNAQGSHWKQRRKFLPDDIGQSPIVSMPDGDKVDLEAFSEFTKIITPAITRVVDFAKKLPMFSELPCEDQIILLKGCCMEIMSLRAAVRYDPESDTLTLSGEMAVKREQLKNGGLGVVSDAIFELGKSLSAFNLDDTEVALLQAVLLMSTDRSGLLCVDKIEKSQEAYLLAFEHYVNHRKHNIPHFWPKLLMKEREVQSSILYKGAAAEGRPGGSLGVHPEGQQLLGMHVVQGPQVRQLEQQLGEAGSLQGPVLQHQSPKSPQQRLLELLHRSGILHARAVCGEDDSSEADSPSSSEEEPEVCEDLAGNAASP
Sequence of E-selectin (Homo sapiens) (P16581 whole entry, looked up): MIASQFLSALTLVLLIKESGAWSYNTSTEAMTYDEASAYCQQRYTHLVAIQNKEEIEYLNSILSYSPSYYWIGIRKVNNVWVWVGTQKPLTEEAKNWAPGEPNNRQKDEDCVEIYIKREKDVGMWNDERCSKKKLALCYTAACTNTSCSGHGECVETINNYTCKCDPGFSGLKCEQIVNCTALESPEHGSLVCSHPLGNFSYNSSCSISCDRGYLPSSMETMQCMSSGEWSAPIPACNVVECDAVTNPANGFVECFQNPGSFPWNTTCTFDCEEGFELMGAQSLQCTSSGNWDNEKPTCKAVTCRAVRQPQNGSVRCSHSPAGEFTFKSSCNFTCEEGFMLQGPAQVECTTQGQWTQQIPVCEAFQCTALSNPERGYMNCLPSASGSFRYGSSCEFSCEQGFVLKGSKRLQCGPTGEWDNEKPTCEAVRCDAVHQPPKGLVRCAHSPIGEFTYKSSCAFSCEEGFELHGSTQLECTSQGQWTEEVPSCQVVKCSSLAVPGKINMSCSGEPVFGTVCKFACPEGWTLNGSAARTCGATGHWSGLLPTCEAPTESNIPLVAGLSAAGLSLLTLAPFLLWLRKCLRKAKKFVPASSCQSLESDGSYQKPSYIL
Sequence of human Retinoid X Receptor beta (RXRb), RXRB (gene 6257) (P28702 whole entry, looked up, the tested form may be a part): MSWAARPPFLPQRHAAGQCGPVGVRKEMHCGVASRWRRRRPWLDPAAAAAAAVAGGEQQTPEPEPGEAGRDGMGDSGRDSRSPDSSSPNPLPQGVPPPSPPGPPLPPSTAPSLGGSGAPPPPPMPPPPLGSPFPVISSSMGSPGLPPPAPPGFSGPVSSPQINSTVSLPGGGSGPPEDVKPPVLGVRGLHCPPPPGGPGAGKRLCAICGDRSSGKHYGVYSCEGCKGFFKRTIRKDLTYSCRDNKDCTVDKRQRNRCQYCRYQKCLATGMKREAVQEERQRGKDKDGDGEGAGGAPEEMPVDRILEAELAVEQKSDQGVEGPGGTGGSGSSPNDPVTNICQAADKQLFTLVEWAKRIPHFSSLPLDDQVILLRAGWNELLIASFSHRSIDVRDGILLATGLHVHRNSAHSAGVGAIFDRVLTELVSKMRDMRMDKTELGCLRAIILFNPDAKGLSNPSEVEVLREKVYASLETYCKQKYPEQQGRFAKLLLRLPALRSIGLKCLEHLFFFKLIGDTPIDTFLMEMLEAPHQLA

Oc1ccc(Cc2ccccc2O)cc1
not listed: [17] | [18] | [19] | [20]
inactive: all other assays above

C=CC(F)(F)C(F)(F)C(F)(F)C(F)(F)F
inactive: [1] | [8]

O=C(F)C(F)(F)C(F)(F)C(F)(F)C(=O)F
inactive: [1] | [8]

CC1CCC(CO)CC1 (configuration not stated)
inactive: [1] | [8]

CCN(CC)CC
inactive: [1] | [2] | [8]

Cc1ccccc1OCC(=O)O
inactive: [17]

Cc1cc(C(C)(C)C)c(O)c(C(C)(C)C)c1
active: [17] 918 nM and 88 nM

N=C(N)c1ccc(OCCCCCOc2ccc(C(=N)N)cc2)cc1
active: [18] 0.932 µM | [5] 10.1 µM | [6] 12.3 µM | [19] 8.61 µM | [11] 7.2 µM | [15] 3.47 µM
not listed: [2] | [10] | [17] | [20]
inactive: all other assays above

O=P(O)(O)CCC(F)(F)C(F)(F)C(F)(F)C(F)(F)C(F)(F)C(F)(F)F
active: [14] 22.7 µM
inactive: [1] | [2] | [18] | [3] | [4] | [5] | [6] | [7] | [9] | [11] | [12] | [13] | [14] | [15] | [16]

Clc1ccc(Nc2nnc(Cc3ccncc3)c3ccccc23)cc1
not listed: [2] | [9] | [17] | [18] | [20]
inactive: all other assays above

CN(C)CCOC(c1ccccc1)c1ccccc1
active: [4] 0.351 µM | [11] 3.97 µM | [15] 2.27 µM
not listed: [8] | [10] | [17] | [18]
inactive: all other assays above

O=C(NO)c1ccccc1
not listed: [2] | [10] | [17] | [18] | [20]
inactive: all other assays above

Oc1c(Cl)ccc(Cl)c1Cl
inactive: [1] | [8]

COC(=O)C(F)(F)C(F)(F)C(F)(F)F
inactive: [1] | [2] | [8]

O=S(=O)(c1ccc(OCc2ccccc2)cc1)c1ccccc1O
inactive: [1] | [2] | [8]

FC(F)(F)C(F)(F)C(F)(F)C(F)(F)I
inactive: [1] | [8]

FC(F)(F)C(F)(F)C(F)(F)Br
inactive: [17]

OCC(CO)(CBr)CBr
not listed: [2] | [8] | [17] | [18] | [20]
inactive: all other assays above

c1cc[nH]c1
inactive: [17]

CCCCC(CC)C(=O)OCCOCCOCCOCCOC(=O)C(CC)CCCC (configuration not stated)
active: [5] 11.4 µM
not listed: [2] | [17] | [18] | [20]
inactive: all other assays above

O=C(OC(=O)C(F)(F)C(F)(F)F)C(F)(F)C(F)(F)F
inactive: [1] | [2] | [8]

Brc1cc(Br)c(Oc2c(Br)cc(Br)c(Br)c2Br)cc1Br
inactive: [1] | [8]

CCCCCCCCCCCC[N+](C)(C)CCCCCCCCCCCC
inactive: [1] | [2] | [8]

NNc1nc(-c2ccc([N+](=O)[O-])cc2)cs1
inactive: [1] | [8]

CC1CCC(C(=O)O)CC1 (configuration not stated)
inactive: [1] | [8]

CCCCCCCCCCCCOC(=O)c1cc(O)c(O)c(O)c1
inactive: [1] | [8]

O=C(C=C(O)C(F)(F)F)C(F)(F)F
inactive: [1] | [8]

FCOC(C(F)(F)F)C(F)(F)F
inactive: [1] | [8]

CN(CCO)S(=O)(=O)C(F)(F)C(F)(F)C(F)(F)C(F)(F)C(F)(F)C(F)(F)C(F)(F)C(F)(F)F
active: [10] 1.63 µM | [11] 0.243 µM
inactive: [1] | [2] | [3] | [4] | [5] | [6] | [7] | [9] | [10] | [11] | [12] | [13] | [14] | [15] | [16]

CC=O
inactive: [1] | [8]

CCCCCCCCCCCCCCC
not listed: [1] | [2] | [8]
inactive: all other assays above
